Reference: PubChem BioAssay (Tox21)
Records with an inconclusive call do not appear. Entries that show only a call come without a potency. Activity calls are given as the source filed them. Calls come from the whole dose curve; as a rule, active = well fitted cell-killing curve with a large enough effect in the repeat runs; inconclusive = weak or mixed curves, or effect the other way; inactive = flat fitted curve, though single readings scatter.

Columns and labels:
[1] = cAMP Responsive Elements (CRE) small molecule antagonists, cell-based qHTS assay: qHTS cell viability counter screen (AID 2060913); note: nearly all actives have a fitted effect of over 40% in size
How it was run: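 CRE-bla HEK293T cells (2,000/well, 18 h) given compound plus NKH477 0.25 uM final for 3 h at 37C; viability counter-screen by CellTiter-Glo luminescence in same wells after 30 min.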

[2] = cAMP Responsive Elements (CRE) small molecule agonists, cell-based qHTS assay: qHTS cell viability counter screen (AID 2060914);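 note: viability read after 3 h of compound exposure; nearly all actives have a fitted effect of over 50% in size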
How it was run: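 CRE-bla HEK293T cells in 10% dialyzed FBS medium were exposed to compounds for 3 h at 37C after 18 h plating. CellTiter-Glo was then added in the same wells, and luminescence was read after 30 min at room temperature.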

Row | Compound | Potency [1] | Potency [2]
1 | CC(=O)O[Si](C)(OC(C)=O)OC(C)=O | inactive | inactive
2 | O=C1c2ccccc2Cc2ccccc21 | inactive | inactive
3 | OC/C=C/c1ccccc1 | inactive | inactive
4 | OCCCC1CCCCC1 | inactive | inactive
5 | CCC(C)C1N=C(C)C(C)S1 (stereo not given) | inactive | inactive
6 | C1COCO1 | inactive | inactive
7 | CN1C[C@H]2c3ccccc3Oc3ccc(Cl)cc3[C@@H]2C1 | inactive | inactive
8 | Cc1ccc([N+](=O)[O-])cc1N | inactive | inactive
9 | O=C1c2ccccc2C(=O)c2cc(S(=O)(=O)O)ccc21 | inactive | inactive
10 | CCCCOC(=O)C(C)Oc1ccc(Oc2ccc(C(F)(F)F)cn2)cc1 (stereo not given) | inactive | inactive
11 | CC(C)COC(=O)c1ccc(O)cc1 | inactive | inactive
12 | O=C1OC(c2ccc(O)cc2)(c2ccc(O)cc2)c2ccccc21 | inactive | inactive
13 | C[C@@H](O)[C@H]1C(=O)N2C(C(=O)O)=C(S[C@@H]3CN[C@H](C(=O)N(C)C)C3)[C@H](C)[C@H]12 | inactive | inactive
14 | O=C(O)CCC(=O)O | inactive | inactive
15 | CCSC(=O)N(CC(C)C)CC(C)C | inactive | inactive
16 | C=CCOc1ccccc1OCC(O)CNC(C)C (stereo not given) | inactive | inactive
17 | C/C(CC(C)C)=N\O | inactive | inactive
18 | Nc1ccc(C(=O)OCCCOC(=O)c2ccc(N)cc2)cc1 | inactive | inactive
19 | CCOC(=O)Cc1cccc2ccccc12 | inactive | inactive
20 | CC1=C(C/C=C(\C)CCC[C@H](C)CCC[C@H](C)CCCC(C)C)C(=O)c2ccccc2C1=O | inactive | inactive
